What is called inhibition is the relative decrease from the control value, in per cent.

Several values for one entry are separate records, joined by “and”; a condition that tells them apart may be missing. Identical values can stand only once. Activity calls are given as the source filed them. No stated cut-off is given here; in the data, active means inhibition above about 80%; inactive means the rest.
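Further: cells exposed for 96 hours before readout.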

A short description of the first assay: ICB984 medulloblastoma cell growth inhibition, synergistic combos for chromothripsis tumors, cisplatin or BGB combos (AID 1671451).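 Further: 0% = vehicle DMSO and 100% = killing by high DMSO.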 The settings on record: ICB984 medulloblastoma cells, drug combinations, cisplatin combo, at 0.05 µM, stronger effect = higher value.
Take `CC(=O)OCC(CCn1cnc2cnc(N)nc21)COC(C)=O`: the inhibition is -17.8%.
In the case of `S=c1nc[nH]c2nc[nH]c12`, the inhibition was -14.4% and -8.61% and -23%.
As for `COc1c(N2CCNC(C)C2)c(F)cc2c(=O)c(C(=O)O)cn(C3CC3)c12` (stereo not drawn), the inhibition was -15.7% and 18%.
Consider `CC1COc2c(N3CCN(C)CC3)c(F)cc3c(=O)c(C(=O)O)cn1c23` (stereo not drawn), for which the inhibition is -29.6% and 10.2% and -23%.
On the same count and under the same terms, to `O=C1c2c(O)ccc(O)c2C(=O)c2c(NCCNCCO)ccc(NCCNCCO)c21` belongs 101%.
In the case of `CS(=O)(=O)OCCCCOS(C)(=O)=O`, the inhibition is -11.3% and 3.18%.
For the compound `O=C(O)CCCc1ccccc1`, the inhibition was determined as 3.61%.

The assay is the same for the next values; noted with them: ICB984 medulloblastoma cells, drug combinations, cisplatin combo, at 0.5 µM, stronger effect = higher value.
As to `CC(=O)OCC(CCn1cnc2cnc(N)nc21)COC(C)=O`, the inhibition is -37.3%.
As to `S=c1nc[nH]c2nc[nH]c12`, the inhibition was -25.2% and -17.5% and -28.1%.
On to `COc1c(N2CCNC(C)C2)c(F)cc2c(=O)c(C(=O)O)cn(C3CC3)c12` (stereo not drawn), for which the inhibition is -12.4% and -7.73%.
Consider `CC1COc2c(N3CCN(C)CC3)c(F)cc3c(=O)c(C(=O)O)cn1c23` (stereo not drawn), for which the inhibition was -35.8% and -11.2% and -26.4%.
`O=C1c2c(O)ccc(O)c2C(=O)c2c(NCCNCCO)ccc(NCCNCCO)c21`: the inhibition was -40.5%.
On to `CS(=O)(=O)OCCCCOS(C)(=O)=O`, for which the inhibition is -9.08% and -3.26%.
As for `O=C(O)CCCc1ccccc1`, the inhibition is -38.8%.

The same assay, now with this note: ICB984 medulloblastoma cells, drug combinations, cisplatin combo, at 5 µM, stronger effect = higher value.
For the compound `CC(=O)OCC(CCn1cnc2cnc(N)nc21)COC(C)=O`, the inhibition was -37.5%.
The same measure, in the same setting: next, `S=c1nc[nH]c2nc[nH]c12`: -3.58% and -36.1% and -37.1%; `COc1c(N2CCNC(C)C2)c(F)cc2c(=O)c(C(=O)O)cn(C3CC3)c12` (stereo not drawn): -26.5% and -51.5%.
Still for that read-out and setting: to `CC1COc2c(N3CCN(C)CC3)c(F)cc3c(=O)c(C(=O)O)cn1c23` (stereo not drawn) belongs -56.5% and 3.02% and -28.7%.
For the compound `O=C1c2c(O)ccc(O)c2C(=O)c2c(NCCNCCO)ccc(NCCNCCO)c21`, the inhibition was -32.5%.
Still for that read-out and setting: next, `CS(=O)(=O)OCCCCOS(C)(=O)=O`: -50.4% and -16.4%; `O=C(O)CCCc1ccccc1`: -20.8%.

Staying with this assay, now noted: ICB984 medulloblastoma cells, drug combinations, measured here: 5 uM single agent, at 5 µM, stronger effect = higher value.
`CC(=O)OCC(CCn1cnc2cnc(N)nc21)COC(C)=O`: the inhibition was -40.1%.
The same measure, in the same setting: to `S=c1nc[nH]c2nc[nH]c12` belongs -34.5% and -9.53% and -28.9%; to `COc1c(N2CCNC(C)C2)c(F)cc2c(=O)c(C(=O)O)cn(C3CC3)c12` (stereo not drawn), -2.69% and -3.52%; to `CC1COc2c(N3CCN(C)CC3)c(F)cc3c(=O)c(C(=O)O)cn1c23` (stereo not drawn), -20% and 15.7% and -1.17%.
Same read-out and setting: next, `O=C1c2c(O)ccc(O)c2C(=O)c2c(NCCNCCO)ccc(NCCNCCO)c21`: -34.5%; `CS(=O)(=O)OCCCCOS(C)(=O)=O`: -29.1% and 6.4%.
Same read-out and setting: to `O=C(O)CCCc1ccccc1` belongs -6.76%.

A further assay can be described thus: LFS_MB_1R medulloblastoma cell growth inhibition, synergistic combos for chromothripsis tumors, cisplatin or BGB combos (AID 1671452). Conditions: LFS_MB_1R medulloblastoma cells, at 0.5 µM, stronger effect = higher value.
`CC(=O)OCC(CCn1cnc2cnc(N)nc21)COC(C)=O`: the inhibition was -6.39% (inactive).
Take `S=c1nc[nH]c2nc[nH]c12`: the inhibition was -9.9% (inactive) and -33.2% (inactive) and -36.1% (inactive).
Regarding `COc1c(N2CCNC(C)C2)c(F)cc2c(=O)c(C(=O)O)cn(C3CC3)c12` (stereo not drawn), the inhibition is -13.4% (inactive) and -12.7% (inactive).
Take `CC1COc2c(N3CCN(C)CC3)c(F)cc3c(=O)c(C(=O)O)cn1c23` (stereo not drawn): the inhibition is -39.4% (inactive) and -8.3% (inactive) and 2.79% (inactive).
Consider `O=C1c2c(O)ccc(O)c2C(=O)c2c(NCCNCCO)ccc(NCCNCCO)c21`, for which the inhibition was -4.33% (inactive).
For the compound `CS(=O)(=O)OCCCCOS(C)(=O)=O`, the inhibition is -13.7% (inactive) and -24.5% (inactive).
Same read-out and setting: to `O=C(O)CCCc1ccccc1` belongs -18.6% (inactive).

The assay is the same for the next values; noted with them: LFS_MB_1R medulloblastoma cells, measured here: combination with BGB IC40, at 0.05 µM, stronger effect = higher value.
As for `CC(=O)OCC(CCn1cnc2cnc(N)nc21)COC(C)=O`, the inhibition is -41.8%.
Regarding `S=c1nc[nH]c2nc[nH]c12`, the inhibition was 14.7% and -35.7% and -8.62%.
`COc1c(N2CCNC(C)C2)c(F)cc2c(=O)c(C(=O)O)cn(C3CC3)c12` (stereo not drawn): the inhibition was -24.8% and -10.4%.
On the same count and under the same terms, next, `CC1COc2c(N3CCN(C)CC3)c(F)cc3c(=O)c(C(=O)O)cn1c23` (stereo not drawn): -24.5% and -34% and -2.54%; `O=C1c2c(O)ccc(O)c2C(=O)c2c(NCCNCCO)ccc(NCCNCCO)c21`: 1.71%; `CS(=O)(=O)OCCCCOS(C)(=O)=O`: -7.13% and -11.8%.
`O=C(O)CCCc1ccccc1`: the inhibition was -25.4%.

Staying with this assay, now noted: LFS_MB_1R medulloblastoma cells, measured here: combination with cisplatin, at 0.5 µM, stronger effect = higher value.
`CC(=O)OCC(CCn1cnc2cnc(N)nc21)COC(C)=O`: the inhibition was -15.8%.
`S=c1nc[nH]c2nc[nH]c12`: the inhibition is -4.25% and -33.8% and -75.5%.
For the compound `COc1c(N2CCNC(C)C2)c(F)cc2c(=O)c(C(=O)O)cn(C3CC3)c12` (stereo not drawn), the inhibition was -39.4% and -1.15%.
On to `CC1COc2c(N3CCN(C)CC3)c(F)cc3c(=O)c(C(=O)O)cn1c23` (stereo not drawn), for which the inhibition was -78.8% and -30% and 23.8%.
As for `O=C1c2c(O)ccc(O)c2C(=O)c2c(NCCNCCO)ccc(NCCNCCO)c21`, the inhibition is 72.8%.
Turning to `CS(=O)(=O)OCCCCOS(C)(=O)=O`, the inhibition is -41.7% and -21.3%.
On the same count and under the same terms, to `O=C(O)CCCc1ccccc1` belongs -26.8%.

The assay is the same for the next values; noted with them: LFS_MB_1R medulloblastoma cells, measured here: combination with cisplatin, at 5 µM, stronger effect = higher value.
For `CC(=O)OCC(CCn1cnc2cnc(N)nc21)COC(C)=O`, the inhibition was -6.32%.
Turning to `S=c1nc[nH]c2nc[nH]c12`, the inhibition is -15.4% and -37% and -57.5%.
As to `COc1c(N2CCNC(C)C2)c(F)cc2c(=O)c(C(=O)O)cn(C3CC3)c12` (stereo not drawn), the inhibition was -37.1% and -28.2%.
On to `CC1COc2c(N3CCN(C)CC3)c(F)cc3c(=O)c(C(=O)O)cn1c23` (stereo not drawn), for which the inhibition is -87.1% and 21.5% and -3.71%.
In the case of `O=C1c2c(O)ccc(O)c2C(=O)c2c(NCCNCCO)ccc(NCCNCCO)c21`, the inhibition is 94.2%.
In the case of `CS(=O)(=O)OCCCCOS(C)(=O)=O`, the inhibition was -51.5% and 4.47%.
Regarding `O=C(O)CCCc1ccccc1`, the inhibition was -16.2%.

The nature of a further assay: HTB85 osteosarcoma cell growth inhibition, synergistic combos for chromothripsis tumors, BGB or cisplatin IC20 combos (AID 1671453).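 Further: 0% = vehicle DMSO and 100% = high DMSO killing control.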 Conditions: HTB85 osteosarcoma cells, drug combinations, at 0.5 µM, stronger effect = higher value.
For the compound `CC(=O)OCC(CCn1cnc2cnc(N)nc21)COC(C)=O`, the inhibition is -2.55% (inactive).
Consider `S=c1nc[nH]c2nc[nH]c12`, for which the inhibition is -18.6% (inactive) and -13.7% (inactive) and -28.1% (inactive).
As for `COc1c(N2CCNC(C)C2)c(F)cc2c(=O)c(C(=O)O)cn(C3CC3)c12` (stereo not drawn), the inhibition was -28.9% (inactive) and -4.45% (inactive).
The same measure, in the same setting: next, `CC1COc2c(N3CCN(C)CC3)c(F)cc3c(=O)c(C(=O)O)cn1c23` (stereo not drawn): -45.9% (inactive) and 3.58% (inactive) and -0.61% (inactive); `O=C1c2c(O)ccc(O)c2C(=O)c2c(NCCNCCO)ccc(NCCNCCO)c21`: 94.8% (active); `CS(=O)(=O)OCCCCOS(C)(=O)=O`: -4.73% (inactive) and 3.45% (inactive).
Turning to `O=C(O)CCCc1ccccc1`, the inhibition is -13.7% (inactive).

Values taken from PubChem BioAssay.
